Most compounds without a hit are left out; they make up all but 1.5% or so of the library.
JNK3 inh: blocks human JNK3 kinase activity; inhibition, % at 8 µM; AID 746; 60,000 tested, 0.61% active; purified JNK3 kinase activity, HTS; in the data active = inhibition above about 17%;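 also: 0% = DMSO and 100% = reference inhibitor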
Target sequence (P53779 whole entry, looked up): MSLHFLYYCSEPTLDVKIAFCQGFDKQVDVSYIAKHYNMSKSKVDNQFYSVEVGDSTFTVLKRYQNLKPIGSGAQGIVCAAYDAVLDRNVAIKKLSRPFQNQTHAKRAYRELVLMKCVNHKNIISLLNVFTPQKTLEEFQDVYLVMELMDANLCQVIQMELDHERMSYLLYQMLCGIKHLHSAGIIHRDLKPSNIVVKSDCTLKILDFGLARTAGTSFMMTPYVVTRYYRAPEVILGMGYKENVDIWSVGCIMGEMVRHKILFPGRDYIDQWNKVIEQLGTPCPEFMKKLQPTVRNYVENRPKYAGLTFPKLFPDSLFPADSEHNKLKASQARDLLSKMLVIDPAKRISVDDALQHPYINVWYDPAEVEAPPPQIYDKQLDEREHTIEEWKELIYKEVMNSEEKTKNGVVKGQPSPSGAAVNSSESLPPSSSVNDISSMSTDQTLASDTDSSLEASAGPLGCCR
Plk1 PBD FP: blocks phosphopeptide binding to human Plk1 polo box domain | 97,000 tested, 0.13% active | inhibition, %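 (tested at about 20 µM)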 | Plk1 PBD phosphopeptide binding, fluorescence polarization | AID 693 | P53350; in the data active = inhibition above about 34%, passing the limit was not always enough
FAK inh: FAK (human) kinase inhibition. Q05397. 97,000 tested, 0.84% active. inhibition, %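 (tested at 7 µM)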. biochemical FAK kinase activity assay;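 also: 0% = DMSO and 100% = reference compound high control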
PLK1 inh: inhibitors of human PLK1 kinase | 97,000 tested, 0.53% active | AID 619 | P53350 | inhibition, % at 10 µM | recombinant PLK1 kinase, TR-FRET peptide phosphorylation;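 active = inhibition of 50% or more in the single-concentration screen; inactive = inhibition below 50%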;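 also: 0% = DMSO max control and 100% = H-89 dihydrochloride min control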
PKA kinase inh: PKA (human) kinase inhibition. P17612. PKA Kemptide phosphorylation, Kinase-Glo ATP luminescence. inhibition, % at 6 µM. 65,000 tested, 0.1% active. AID 524;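 active = inhibition above the screen-wide mean inhibition plus 3 SD, cut at about 21% in these data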
ROCK2 blocker: blocks human Rho kinase 2 activity | O75116 | purified ROCK2, Kinase-Glo ATP depletion luminescence | inhibition, % at 6 µM | 60,000 tested, 0.35% active | AID 604;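 active = inhibition above the screen-wide mean inhibition plus 3 SD, cut at about 18% in these data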;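 also: plate controls were DMSO wells for no effect and Y-27632 control wells after no-enzyme background subtraction for full effect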
FAK inh confirm: FAK (human) inhibition confirmed; shares compounds with FAK inh; FAK kinase biochemical inhibition assay; inhibition, % at 7 µM; 750 tested, 28% active; AID 794
* = called active by the depositor; · = not tested or not shown. Rule as the data show it, unless noted: active = inhibition above about 19%; inactive = the rest.

SMILES	JNK3 inh	Plk1 PBD FP	FAK inh	PLK1 inh	PKA kinase inh	ROCK2 blocker	FAK inh confirm
NC(=O)c1sc2nc3c(c(-c4ccco4)c2c1N)CCC3	8.5	0.4	34.2*	9.6	9.3	35.1*	20.4*
Nc1ncnc2oc(-c3ccco3)c(-c3ccco3)c12	5.9	-27.6	54.4*	56.2*	5.2	5.3	31.9*
c1nc(N2CCOCC2)c2c3c(sc2n1)CCCC3	5.0	-13.7	28.3*	-12.0	4.2	3.7	-1.0
CC1CCCN(Cc2c(O)ccc3c(=O)c(-c4nc5ccccc5s4)c(N)oc23)C1 (stereo not given)	·	-4.3	34.2*	-0.8	·	·	8.0
COc1ccc(COC(=O)c2ccc(N3CCCC3=O)cc2)cc1F	-8.5	-22.4	-3.4	-3.6	4.6	-0.8	·
O=C1c2cccnc2C(=O)N1Cc1ccccc1	-9.6	·	·	·	-1.3	-6.2	·
Cc1ccc(C(C2C(=O)CC(C)(C)CC2=O)C2C(=O)CC(C)(C)CC2=O)s1	·	10.0	22.4*	-12.6	·	·	-0.3
N=c1oc2c3c4c(cc2cc1C(=O)Nc1ccccc1)CCCN4CCC3	-1.6	-82.3	29.4*	-498.2	6.7	5.7	0.1
O=C(Nc1ccccc1)c1cc2ccccc2o1	·	2.5	0.1	-8.7	·	·	·
COc1ccccc1/C=C1\NC(=S)N(CC2CCCO2)C1=O (stereo not given)	·	11.6	-3.5	-9.7	·	·	·
O=C(Nc1cccc(-c2cc3ccccc3oc2=O)c1)c1ccc(Br)o1	·	-30.1	2.8	-5.8	·	·	·
Oc1ccc2ccccc2c1C=Nc1ccc(N2CCOCC2)cc1	·	-32.5	46.0*	3.1	·	·	49.4*
O=C(c1ccc(NS(=O)(=O)c2cccs2)cc1)N1CCCCC1	·	-2.7	25.4*	-15.2	1.1	·	11.9
O=C(NNc1ccccc1[N+](=O)[O-])Nc1ccccc1	·	-8.9	20.8*	-3.0	·	·	17.2
CCOC(=O)c1c(NC(=O)C2c3ccccc3Oc3ccccc32)sc(C(=O)N(CC)CC)c1C	·	-20.4	-3.8	-6.2	·	·	·
CCOC(=O)c1cc2sc(C)cc2n1CC(=O)N(CC)CC	·	-2.8	30.5*	-13.0	·	·	-0.3
COC(=O)CSc1nnc(CNC(=O)Cc2ccccc2)n1-c1ccccc1OC	7.0	-3.4	-0.6	-13.0	10.9	6.0	·
COc1cc(NC(=O)c2nnn(Cc3ccc(SC)cc3)c2N)cc(OC)c1	-3.1	7.5	-2.5	1.5	5.2	2.1	·
O=C(N/N=C/c1cccc([N+](=O)[O-])c1)c1cc2c(ccc3ccccc32)o1	·	-1.5	13.0	-5.7	·	·	·
Cc1ccc(-c2nc3ccccc3s2)cc1NC(=O)c1cc(-n2cnnc2)ccc1Cl	·	6.8	29.4*	-11.5	·	·	6.8
Cn1cnnc1SCC(=O)Nc1sc2c(c1C(N)=O)CCC2	-10.0	-18.0	22.8*	-4.0	-1.0	0.8	5.6
Cc1ccc2nc(N/N=C/c3ccccc3C#N)nc(-c3ccccc3)c2c1	·	0.5	6.1	-5.6	·	·	·
COCCNC(=O)CN(C(=O)CCC(=O)Nc1cc(C)on1)c1cccc(C)c1C	-2.7	2.6	-3.2	10.7	-5.7	-3.2	·
CC1CC(=O)c2cn3c(nc2C1)nc1ccccc13 (stereo not given)	·	-25.2	0.6	-3.6	·	·	·
CCN(CCO)c1nc(SC)nc2c1sc1nc(-c3ccco3)c3c(c12)CCC3	·	10.8	72.3*	-18.6	·	·	1.4
SMILES	JNK3 inh	Plk1 PBD FP	FAK inh	PLK1 inh	PKA kinase inh	ROCK2 blocker	FAK inh confirm
Cc1cc(NCCCN)nc(-c2ccccc2O)n1	4.1	-9.2	20.8*	-9.4	-6.2	-3.0	12.1
O=C(N/N=C/c1ccncc1)c1cc2c(ccc3ccccc32)o1	·	-6.8	52.1*	-12.4	·	·	17.3
CCCN(CCC)C1=N/C(=C\c2ccco2)C(=O)N1c1ccccc1	·	21.5	-1.6	-5.7	·	·	·
COc1ccc(-c2cc3ccccc3oc2=O)cc1NC(=O)c1ccc(Br)o1	1.6	-2.3	65.1*	-11.3	0.5	-6.0	59.5*
COc1ccc(NS(=O)(=O)c2ccc3c(c2)CCC(=O)N3)c(OC)c1	0.2	-2.6	0.2	-3.6	7.3	2.5	·
CC(C(=O)O)N1C(=O)/C(=C/C=C/c2ccco2)SC1=S (stereo not given)	·	-13.2	100.3*	-12.5	·	·	22.8*
CCOC(=O)C1CCCN(S(=O)(=O)c2ccc(OC)cc2)C1 (stereo not given)	·	-11.3	2.1	-5.9	·	·	·
COc1ccc(C2(CNC(=O)CCC(=O)O)CCCC2)cc1OC	·	0.8	0.7	-8.1	·	·	·
CCN1CCc2c(sc(N)c2C#N)C1	2.4	8.1	26.2*	5.7	6.9	5.3	18.8*
O=C(Cc1cccs1)Nc1ccc(S(=O)(=O)N2CCCCC2)cc1	-2.0	7.0	22.8*	-6.2	8.2	5.2	9.0
O=C1c2ccccc2C(=O)c2c(NCc3cccnc3)cccc21	·	-11.3	27.7*	-3.6	·	·	11.2
COc1ccc(NS(=O)(=O)c2ccc(OCC(=O)N3CCOCC3)cc2)cc1	·	-5.2	1.9	-2.4	·	·	·
CCOC(=O)C(C(=O)N(C)C)c1ncc(C(F)(F)F)cc1Cl (stereo not given)	·	-22.8	78.5*	-11.7	·	·	-2.5
CC(C)C(NC(=S)NCc1ccccc1)C(=O)O (stereo not given)	·	-24.5	1.2	0.5	·	·	·
O=C(Cc1ccc(S(=O)(=O)N2CCOCC2)s1)Nc1nc2c(s1)CCCC2	·	14.5	22.5*	7.0	·	·	3.8
O=C(Nc1ncc2c(n1)-c1ccccc1CC2)c1cccc(Cl)c1	·	-16.9	8.2	8.0	·	·	·
Cn1cc(C(=O)N2CCN(C(=O)c3ccco3)CC2)c2c3ccccc3n(C)c2c1=O	0.2	-23.8	-4.0	5.0	5.8	9.3	·
Cc1nnc(NC(=O)CSc2nc(C(C)C)nc3ccccc23)s1	·	19.6	46.1*	-1.4	·	·	22.8*
CN(C)CCN1CCc2ccccc21	·	-6.7	32.2*	-2.2	·	·	44.8*
COc1ccc(-c2nn3c(-c4ccc(F)cc4)nnc3s2)cc1	5.5	12.6	35.5*	-1.7	3.9	6.9	9.2
COCCNC(=O)C(c1ccc(C)o1)N(C(=O)c1snc(C(N)=O)c1N)c1ccc(C)c(C)c1 (stereo not given)	7.7	-8.4	23.0*	-21.5	-6.2	-1.9	9.4
Cc1nn(C)c(C)c1S(=O)(=O)N1CCCC(C(=O)N2CCN(c3ccccc3)CC2)C1 (stereo not given)	1.8	-6.7	-3.1	-13.9	-10.8	-5.2	·
CCn1c(COc2ccccc2OC)nnc1SCC#N	-5.3	10.2	-1.9	-2.8	-14.4	-2.3	·
CCOC(=O)C(C(=O)NCc1ccc(F)cc1)c1ncc(C(F)(F)F)cc1Cl (stereo not given)	·	8.0	0.7	-6.5	·	·	·
Nc1ncnc2nc(SCc3ccc(Cl)cc3Cl)[nH]c12	·	8.7	25.0*	22.3	·	·	15.8
COc1ccc(S(=O)(=O)N2CCCC(C(=O)N3CCOCC3)C2)cc1C (stereo not given)	-4.8	-12.3	2.0	-1.1	-2.9	-4.5	·
